Measured values: the supplement of paper PMC6555819

Assays:
Assay in all cases: PBM binding z-score (relative to random genomic background probes); higher = stronger binding; sequences stand for … in GC…GCGATTGACAGCGTAGAATGAAGG
[1] = system: PPARg:RXRa DBDmut IVT, anti-RXR (DBD mutation: RXRa K156A/R161A, NR concentration 270 nM, RXRa partner concentration 90 nM)
Summary of the method: (§1)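 On custom Agilent 4×180K arrays, double-stranded probes with 34-nt variable regions carried direct-repeat seeds, single-nucleotide variants, half-site ablations or random human genomic background. Ligand-free nuclear receptor dimers were applied for 1 h, and binding was read with antibodies against each partner (one per run). Binding z-scores come from regression-normalized fluorescence, with the random background probes as reference.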

[2] = system: PPARg:RXRa IVT, anti-PPARg (NR concentration 270 nM, RXRa partner concentration 90 nM)
Summary of the method: as §1

[3] = system: PPARg DBDmut:RXRa IVT, anti-PPARg (DBD mutation: PPARg1 K132A/R137A, NR concentration 270 nM, RXRa partner concentration 90 nM)
Summary of the method: as §1

[4] = system: PPARg DBDmut IVT, anti-PPARg (DBD mutation: PPARg1 K132A/R137A, NR concentration 270 nM)
Summary of the method: as §1

[5] = system: PPARg homodimer (NR concentration 180 nM)
Summary of the method: as §1

[6] = system: PXR:RXRa (NR concentration 270 nM, RXRa partner concentration 90 nM)
Summary of the method: as §1

[7] = system: PXR homodimer (NR concentration 270 nM)
Summary of the method: as §1

[8] = system: RARa:RXR (NR concentration 270 nM, RXRa partner concentration 90 nM)
Summary of the method: as §1

[9] = system: RARa homodimer (NR concentration 270 nM)
Summary of the method: as §1

[10] = system: RARb:RXRa (NR concentration 270 nM, RXRa partner concentration 90 nM)
Summary of the method: as §1

[11] = system: RARb homodimer (NR concentration 270 nM)
Summary of the method: as §1

[12] = system: RARg:RXRa (NR concentration 270 nM, RXRa partner concentration 90 nM)
Summary of the method: as §1

[13] = system: RARg homodimer (NR concentration 270 nM)
Summary of the method: as §1

[14] = system: RXRa DBDmut IVT, anti-RXR (DBD mutation: RXRa K156A/R161A, NR concentration 90 nM)
Summary of the method: as §1

[15] = system: RXRa homodimer (NR concentration 180 nM)
Summary of the method: as §1

[16] = system: THRa:RXRa (NR concentration 90 nM, RXRa partner concentration 90 nM)
Summary of the method: as §1

[17] = system: THRa homodimer (NR concentration 90 nM)
Summary of the method: as §1

[18] = system: VDR homodimer (NR concentration 270 nM)
Summary of the method: as §1

Sequence	PBM binding z-score [1]	PBM binding z-score [2]	PBM binding z-score [3]	PBM binding z-score [4]	PBM binding z-score [5]	PBM binding z-score [6]	PBM binding z-score [7]	PBM binding z-score [8]	PBM binding z-score [9]	PBM binding z-score [10]	PBM binding z-score [11]	PBM binding z-score [12]	PBM binding z-score [13]	PBM binding z-score [14]	PBM binding z-score [15]	PBM binding z-score [16]	PBM binding z-score [17]	PBM binding z-score [18]
CAAAGTAGGTCACGAAAGGTCAAAGTCGAATGAC	8.95	9.16	2.49	0.871	5.21	7.05	2.22	7.43	4.05	5.68	6.1	8.06	8.76	2.36	8.62	4.95	1.49	3.31
CAAACTAGGTCAAGAGGTCAAAGGCCGCTTCCCG	8.35	8.52	6.15	3	8.5	6.37	2.72	8.18	4.57	5.58	5.53	8.17	7.84	2.67	7.98	4.21	2.35	4.46
CCTGCTCGGTCAATGGTCAGCTAAAGCAGCTCGC	0.753	0.0131	-1.19	-1.21	-0.242	-0.189	-0.933	0.252	-0.686	2.28	1.62	1.65	2.47	0.331	0.053	-0.136	-0.403	-0.799
CTAACTAGGTCACCGGAAGGTCAAAGTCCGCATG	8.81	9.32	3.69	4.14	5.86	6.02	2.05	7.24	1.84	5.55	5.66	8.24	7.39	2.16	6.18	4.48	2.98	2.9
TCTAGTTCGTCACGGAGGTCACACACGACGGGTA	1.52	2.15	0.73	0.867	6.1	5.15	2.64	5.11	2.71	3.83	4.28	4.52	4.04	2.51	4.68	3.67	2.73	3.58
TGAATGAGGTGAAAGATCAGGGAACGTGGCGTCG	3.85	5	2.22	0.574	0.746	0.587	-0.0848	1.8	-0.562	1.48	0.154	1.51	0.868	-0.365	2.17	2.78	0.878	-0.213
ACTAGAAGGCCAAGGGTCACTCAAGATTAGTCCG	0.756	3.55	0.734	-0.0604	5	3.73	0.235	5.15	1.18	3.92	3.97	4.79	4.33	0.883	4.57	2.87	0.528	1.92
TAGCCTAGGTCATGGGCCTGTATACCACGCGAAC	1.69	3.19	0.382	-0.135	1.45	1.82	-0.611	3.17	0.359	3.97	3.34	4.47	4.67	0.485	3.9	3.23	1.31	0.584
GATTACGGGTCAAAGGTTATAGCATGAATAGAAT	5.21	6.61	1.49	3.11	2.97	6.03	0.645	8.43	1.34	4.69	3.44	7.12	4.85	2.27	9.48	3.95	0.146	1.64
CTAACTAGGTCACAGAGGTCAAAGTCCGTGCGTA	8.94	9.17	7.21	5.22	4.09	6.74	12.1	7.31	3.9	5.32	5.46	7.35	7.81	3.52	7.99	4.64	3.13	7.07
TCTAGTTGGTCAAAGGTCAAACACTCGAAATGCG	3.57	6.13	0.582	1.1	5.11	6.28	2.64	7.64	2.96	5.23	5.02	7.43	6.41	2.11	8.23	4.04	1.45	3.12
ATCGAAAGGTCGTGACGTGAGTATACAGAAAGGC	-0.00761	1.68	1.56	0.662	1.61	2.98	0.0582	3.7	0.369	3.74	2.18	4.37	3.53	0.904	4.94	2.15	-0.269	0.662
TCTTGTTGATCAAAGGTTAAGAAAGCCGAAGCCT	1.8	2.11	1.32	0.442	1.36	1.74	0.07	2.31	0.624	2.04	1.89	1.64	1.11	0.76	2.64	1.58	-0.291	0.435
TCAGATAGGTAAAGGTGAAAGTCGAACGATATGA	2.81	2.22	0.559	0.38	1.31	0.975	0.0879	1.75	0.371	2.16	1.76	1.57	1.27	0.734	2.33	1.33	-0.218	-0.344
